Measurements published in PubChem BioAssay (NCATS).
Results filed as inconclusive are left out. Some of the results follow. Activity calls are given as the source filed them. Unless noted, calls follow the shape of the dose curve; as a rule, active = well fitted curve in the direction sought with a large enough effect; inconclusive = small, poorly fitted or top-dose-only effect, or another doubt; inactive = no such curve, though single readings can be large; an effect the other way counts as inactive or inconclusive.

How the values were obtained:
[1] = biological target: Tumor susceptibility gene 101 protein (Homo sapiens) (UniProt Q99816); experiment: qHTS Assay for Iinhibitors of HIV-1 Budding by Blocking the Interaction of PTAP/TSG101: Hit Validation (AID 651600); also: potency is read from the fitted curve at half-maximal effect; nearly all actives have a fitted effect of over 70% in size
Summary of the method: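 FITC-PTAP peptide (50 nM final) binding to Tsg101 binding domain (10 uM final) was measured by polarization after 20 min at r.t. with compounds, in 10 mM HEPES pH 7.5 buffer with 0.15 M NaCl and 0.01% Tween 20.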

[2] = biological target: Rap guanine nucleotide exchange factor 3 (Homo sapiens) (UniProt O95398); experiment: Confirmatory qHTS for antagonist of cAMP-regulated guanine nucleotide exchange factor 3 (EPAC1) (AID 1645880); details: EPAC1 Rap1B-BODIPY-GDP exchange, fluorescence; activity, negative = inhibition: at 115 µM (top of the series); also: nearly all actives have a fitted effect of over 55% in size; also: potency is read from the fitted curve at half-maximal effect;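 as to activity, negative = inhibition: plate controls were DMSO only for no effect and full effect of the ATA control for full effect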
Summary of the method: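 Released BODIPY-GDP fluoresces less than Rap1-bound BODIPY-GDP; the signal is followed at 480/540 nm at 5-min intervals over 30 min, after 5 min at room temperature. Reactions contain 100 nM EPAC1, 250 nM RAP1B-BODIPY-GDP and 50 uM GDP; results are normalized to ATA and DMSO.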

[3] = biological target: Rap guanine nucleotide exchange factor 3 (Homo sapiens) (UniProt O95398); experiment: Confirmatory qHTS for agonist of cAMP-regulated guanine nucleotide exchange factor 3 (EPAC1) (AID 1645881); also: nearly all actives have a fitted effect of over 75% in size; also: potency is read from the fitted curve at half-maximal effect;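 as to activation: EPAC1 catalysed release of BODIPY-GDP from Rap1B seen as fluorescence loss; 100% = effect of cAMP agonist control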
[4] = biological target: Rap guanine nucleotide exchange factor 4 (Homo sapiens) (UniProt Q8WZA2); experiment: Confirmatory qHTS for agonist of cAMP-regulated guanine nucleotide exchange factor 4 (EPAC2) (AID 1645884);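 also: nucleotide exchange releases bodipy-GDP from Rap1 and this lowers its fluorescence; nearly all actives have a fitted effect of over 65% in size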; also: potency is read from the fitted curve at half-maximal effect
[5] = biological target: Rap guanine nucleotide exchange factor 4 (Homo sapiens) (UniProt Q8WZA2); experiment: Confirmatory qHTS for antagonist of cAMP-regulated guanine nucleotide exchange factor 4 (EPAC2) (AID 1645885); also: nearly all actives have a fitted effect of over 25% in size; also: potency is read from the fitted curve at half-maximal effect
[6] = biological target: Rap guanine nucleotide exchange factor 3 (Homo sapiens) (UniProt O95398); experiment: Counterscreen qHTS for antagonist of cAMP-regulated guanine nucleotide exchange factor 3 (EPAC1) (AID 1645888); also: % of control where 0% means no effect
Summary of the method: (§1)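 Rap1B-BODIPY-GDP 250 nM + GDP 50 uM; cpds 7-pt, final 9.74 nM–152 uM (activator mode) or from 7.32 nM upwards (inhibitor mode); RT; FI 480/540 nm at 5 and 30 min, then ± cAMP, reread.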

[7] = biological target: Rap guanine nucleotide exchange factor 3 (Homo sapiens) (UniProt O95398); experiment: Counterscreen qHTS for agonist of cAMP-regulated guanine nucleotide exchange factor 3 (EPAC1) (AID 1645889); also: nearly all actives have a fitted effect of over 40% in size; also: potency is read from the fitted curve at half-maximal effect; as to activation: % of control where 0% means no effect
Summary of the method: as §1

[8] = biological target: DNA polymerase iota (Homo sapiens) (UniProt Q9UNA4); experiment: qHTS for Inhibitors of Polymerase Iota: Confirmatory Assay for Cherry-picked Compounds (AID 720496); details: Pol iota primer extension, TAMRA/BHQ fluorescence; also: potency is read from the fitted curve at half-maximal effect
Summary of the method: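 10 nM Pol iota + cpd, 15 min RT; start w/ 50 nM (final) TAMRA reporter/BHQ-2 template primer substrate; ex 525/em 598 nm read at 0 and 10 min kinetic.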

[9] = biological target: DNA polymerase eta (Homo sapiens) (UniProt Q9Y253); experiment: qHTS for Inhibitors of Polymerase Eta: Confirmatory Assay for Cherry-picked Compounds (AID 720502); details: Pol eta primer extension, TAMRA/BHQ fluorescence, 10 min; also: potency is read from the fitted curve at half-maximal effect
Summary of the method: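 10 nM Pol eta + cpd, 15 min RT; start w/ 50 nM final primer/TAMRA-reporter/BHQ-2-template substrate; kinetic read 0 and 10 min, ex 525/em 598 nm. Buffer-only wells = negative control.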

[10] = AP1 Signaling Pathway (AID 357; active = well fitted curve in either direction with a large enough effect, not every such curve was filed as active;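 also: ME-180 reporter cells stimulated with EGF at its EC50 level; % is scaled to controls: 0 for no effect and ±100 for the full control effect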); details: ME-180 (cervical carcinoma) AP-1-bla reporter, EGF-induced, beta-lactamase ratio, 5 h; at 7.69 µM (top of the series) unless noted
Summary of the method: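 AP-1-bla ME-180 cells, Opti-MEM + 0.5% dialyzed FBS, plated overnight 37 °C. Cpd titration + EC50 EGF, 5 h 37 °C. CCF4 2.5 h RT; ex 405, em 460/530 ratio → %activity, AC50.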

[11] = NFAT Signaling Pathway (AID 444; active = well fitted curve in either direction with a large enough effect, not every such curve was filed as active;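 also: carbachol stimulus at about its EC50 of 1 µM final; % is scaled to controls: 0 for no effect and ±100 for the full control effect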); details: Jurkat NFAT-bla M1, carbachol, beta-lactamase ratio, 5 h; at 7.69 µM (top of the series) unless noted
Summary of the method: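 Read-out: CCF4 FRET ratio (460 nm/530 nm) after 1 h RT dye loading, used for %activity and AC50 from titration series. Cells: Jurkat NFAT-β-lactamase/M1 line, treated with compound plus 1 uM carbachol for 5 h, 37 °C.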

[12] = Stat Signaling Pathway (AID 446; active = well fitted curve in either direction with a large enough effect, not every such curve was filed as active;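 also: ME-180 cervical cancer cells given 40 pM IL-6 alongside compound; SIE-controlled beta-lactamase reporter measured as 460/530 nm FRET emission ratio; % is scaled to controls: 0 for no effect and ±100 for the full control effect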)
Summary of the method: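 Emission at 460 and 530 nm (excitation 405 nm) reports SIE-controlled beta-lactamase in ME-180 cells. Cells received compound with 40 pM IL-6 for 5 hrs at 37 C; data scaled between 300 pM IL-6 and 125 nM JAK-inhibitor controls.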

[13] = biological target: Glucocorticoid receptor (Homo sapiens) (UniProt P04150); experiment: GR-GFP Redistribution (AID 450;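 active = compounds whose dose series gives a full or clear partial fitted curve of increased nuclear translocation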; also: potency is read from the fitted curve at half-maximal effect); details: U2OS GR-GFP nuclear translocation, laser cytometry, 2 h
[14] = biological target: Lysosomal acid glucosylceramidase (Homo sapiens) (UniProt P04062); experiment: Glucocerebrosidase-p2 (AID 348; in the data active = potency below about 10 µM; also: potency is read from the fitted curve at half-maximal effect); details: purified GBA, blue fluorogenic substrate, 40 min
Summary of the method: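 Normal human glucocerebrosidase (0.2 nM) with blue fluorogenic substrate (80 uM final) in citrate/phosphate pH 5.9 with 10mM sodium taurocholate, 0.01% tween-20; 40 min RT, NaOH/glycine stop; fluorescence Ex 365/Em 440; AC50 from a titration from 0.6 nM upwards.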

[15] = biological target: Cytochrome P450 1A2 (Homo sapiens) (UniProt P05177); experiment: p450-cyp1a2 (AID 410; calls by dose curve; also: potency is read from the fitted curve at half-maximal effect)
Summary of the method: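 O-Demethylation of luciferin 6' methyl ether by human CYP1A2 is monitored as luciferase luminescence. Substrate sits at Km (100uM); enzyme is 20nM. Values are scaled to 57 uM furafylline as maximal inhibition.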

[16] = biological target: Glucocorticoid receptor (Homo sapiens) (UniProt P04150); experiment: GR-EFC Redistribution (AID 451; calls by dose curve; also: potency is read from the fitted curve at half-maximal effect); details: CHO-K1 GR-EFC translocation, beta-gal luminescence, 2 h
Summary of the method: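 Translocation of GR-ED fusion to nuclear EA restores b-gal, read by luminescence after 1 h room-temperature detection. Engineered CHO-K1 biosensor cells, 1,000/well, exposed 2 h at 37 C to titrations up to 46 uM final.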

[17] = biological target: Mitogen-activated protein kinase 10 (Mus musculus) (UniProt Q61831); experiment: JNK3 AlphaScreen Assay (AID 530; active = well fitted curve in either direction with a large enough effect, not every such curve was filed as active;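 also: kinase came from lysate of stimulated human HepG2 cells; signal reports phosphorylation of biotinylated GST-cJun 1-79 at Ser73 with 10 µM ATP; % is scaled to controls: 0 for no effect and ±100 for the full control effect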)
Summary of the method: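 qHTS titrations with 15 min compound pre-incubation before adding ATP (10 uM final). Read-out: AlphaScreen of Ser73-phosphorylated biotin-GST-cJun using HepG2 lysate JNK3 activated by IL-1β and TNFα.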

[18] = biological target: 3',5'-cyclic-AMP phosphodiesterase 4B (Homo sapiens) (UniProt Q07343); experiment: qHTS Assay for Inhibitors of PDE-IV (AID 607; active = well fitted activation curve with a large enough effect in the main read-out, with a control signal flat, not every such curve was filed as active; also: % of control where 0% means no effect)
Summary of the method: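 The readout is membrane depolarisation from a cAMP-sensing CNG channel, detected with a potential dye at ex 535/em 590. Cells were HEK293-derived (endogenous PDE-IV) at 1000 cells/well, titrated up to 22.9 uM final.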

[19] = biological target: Cytochrome P450 2D6 (Homo sapiens) (UniProt P10635); experiment: qHTS Assay for Inhibitors and Substrates of Cytochrome P450 2D6 (AID 891); also: potency is read from the fitted curve at half-maximal effect; nearly all actives have a fitted effect of over 60% in size
Summary of the method: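 Luminescent read-out of luciferin formed by 5 nM human CYP2D6 demethylating 30 uM Luciferin-ME EGE (Km level) over 60 min at room temperature after NADPH regeneration addition. Data normalized to full inhibition by 1.43 uM quinidine.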

[20] = biological target: Cytochrome P450 2C19 (Homo sapiens) (UniProt P33261); experiment: qHTS Assay for Inhibitors and Substrates of Cytochrome P450 2C19 (AID 899); also: potency is read from the fitted curve at half-maximal effect; nearly all actives have a fitted effect of over 60% in size
Summary of the method: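 5nM enzyme + 10uM Luciferin-H EGE (=KM), 50mM KPO4; cpd pin-transferred, 10 min 37C; NADPH regen, 60 min 37C; stopped w/ luciferin detection reagent, 20 min; luminescence. Normalized to 57uM ketoconazole (AC100).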

Chain of Glucocorticoid receptor (Homo sapiens) (P04150 whole entry, looked up, the tested form may be a part): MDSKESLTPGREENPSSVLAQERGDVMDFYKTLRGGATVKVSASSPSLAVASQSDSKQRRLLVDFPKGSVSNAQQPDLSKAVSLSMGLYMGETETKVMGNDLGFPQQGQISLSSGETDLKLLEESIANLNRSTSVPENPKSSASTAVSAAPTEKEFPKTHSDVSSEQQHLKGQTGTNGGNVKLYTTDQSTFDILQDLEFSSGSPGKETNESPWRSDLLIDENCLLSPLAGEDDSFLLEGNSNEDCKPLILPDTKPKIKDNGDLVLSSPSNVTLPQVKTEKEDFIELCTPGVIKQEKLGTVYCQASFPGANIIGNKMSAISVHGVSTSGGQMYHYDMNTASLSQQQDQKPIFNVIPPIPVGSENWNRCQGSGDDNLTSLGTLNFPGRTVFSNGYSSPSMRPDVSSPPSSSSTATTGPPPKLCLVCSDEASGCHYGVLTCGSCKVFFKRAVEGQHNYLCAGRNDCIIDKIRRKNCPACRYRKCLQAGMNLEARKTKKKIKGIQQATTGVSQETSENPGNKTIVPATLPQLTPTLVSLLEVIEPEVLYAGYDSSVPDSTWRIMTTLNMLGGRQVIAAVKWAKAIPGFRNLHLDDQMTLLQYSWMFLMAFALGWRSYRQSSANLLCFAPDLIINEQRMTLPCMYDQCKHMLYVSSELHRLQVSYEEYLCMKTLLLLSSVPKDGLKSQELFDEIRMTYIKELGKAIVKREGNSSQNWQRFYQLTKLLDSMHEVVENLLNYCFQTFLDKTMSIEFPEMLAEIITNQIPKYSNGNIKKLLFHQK
Chain of Rap guanine nucleotide exchange factor 3 (Homo sapiens) (O95398 whole entry, looked up): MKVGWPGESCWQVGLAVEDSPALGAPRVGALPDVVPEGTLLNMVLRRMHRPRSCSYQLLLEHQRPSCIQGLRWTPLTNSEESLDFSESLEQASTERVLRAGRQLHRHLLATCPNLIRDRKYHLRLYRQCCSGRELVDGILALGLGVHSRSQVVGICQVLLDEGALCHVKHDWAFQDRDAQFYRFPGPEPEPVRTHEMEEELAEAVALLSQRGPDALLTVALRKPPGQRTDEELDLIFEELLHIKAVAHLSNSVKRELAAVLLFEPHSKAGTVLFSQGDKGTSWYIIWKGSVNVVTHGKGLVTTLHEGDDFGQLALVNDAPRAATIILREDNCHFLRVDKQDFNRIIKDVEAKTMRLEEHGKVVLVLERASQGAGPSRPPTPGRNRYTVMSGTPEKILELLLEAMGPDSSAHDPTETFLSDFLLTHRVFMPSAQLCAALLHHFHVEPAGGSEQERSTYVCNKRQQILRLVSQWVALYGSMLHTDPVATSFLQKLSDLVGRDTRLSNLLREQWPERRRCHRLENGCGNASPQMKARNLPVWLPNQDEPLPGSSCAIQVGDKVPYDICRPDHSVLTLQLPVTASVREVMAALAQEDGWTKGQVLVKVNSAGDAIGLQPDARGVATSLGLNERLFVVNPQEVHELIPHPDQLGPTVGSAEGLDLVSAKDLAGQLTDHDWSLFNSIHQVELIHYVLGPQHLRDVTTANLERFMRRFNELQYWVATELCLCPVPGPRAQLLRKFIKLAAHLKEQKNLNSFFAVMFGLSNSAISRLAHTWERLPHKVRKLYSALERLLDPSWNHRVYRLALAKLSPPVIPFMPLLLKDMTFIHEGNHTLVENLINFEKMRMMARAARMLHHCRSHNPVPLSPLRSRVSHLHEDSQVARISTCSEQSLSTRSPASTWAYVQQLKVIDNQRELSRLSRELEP
Chain of Tumor susceptibility gene 101 protein (Homo sapiens) (Q99816 whole entry, looked up, the tested form may be a part): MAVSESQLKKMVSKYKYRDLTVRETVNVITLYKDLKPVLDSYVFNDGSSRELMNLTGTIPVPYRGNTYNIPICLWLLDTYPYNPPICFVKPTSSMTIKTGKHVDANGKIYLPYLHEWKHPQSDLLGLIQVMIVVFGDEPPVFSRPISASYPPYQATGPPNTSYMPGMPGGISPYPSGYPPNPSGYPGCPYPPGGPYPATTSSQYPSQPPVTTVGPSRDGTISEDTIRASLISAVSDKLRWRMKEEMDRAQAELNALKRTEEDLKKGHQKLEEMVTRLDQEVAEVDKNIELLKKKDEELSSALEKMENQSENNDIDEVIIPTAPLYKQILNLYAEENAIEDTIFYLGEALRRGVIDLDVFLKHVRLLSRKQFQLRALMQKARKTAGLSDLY
Chain of Rap guanine nucleotide exchange factor 4 (Homo sapiens) (Q8WZA2 whole entry, looked up): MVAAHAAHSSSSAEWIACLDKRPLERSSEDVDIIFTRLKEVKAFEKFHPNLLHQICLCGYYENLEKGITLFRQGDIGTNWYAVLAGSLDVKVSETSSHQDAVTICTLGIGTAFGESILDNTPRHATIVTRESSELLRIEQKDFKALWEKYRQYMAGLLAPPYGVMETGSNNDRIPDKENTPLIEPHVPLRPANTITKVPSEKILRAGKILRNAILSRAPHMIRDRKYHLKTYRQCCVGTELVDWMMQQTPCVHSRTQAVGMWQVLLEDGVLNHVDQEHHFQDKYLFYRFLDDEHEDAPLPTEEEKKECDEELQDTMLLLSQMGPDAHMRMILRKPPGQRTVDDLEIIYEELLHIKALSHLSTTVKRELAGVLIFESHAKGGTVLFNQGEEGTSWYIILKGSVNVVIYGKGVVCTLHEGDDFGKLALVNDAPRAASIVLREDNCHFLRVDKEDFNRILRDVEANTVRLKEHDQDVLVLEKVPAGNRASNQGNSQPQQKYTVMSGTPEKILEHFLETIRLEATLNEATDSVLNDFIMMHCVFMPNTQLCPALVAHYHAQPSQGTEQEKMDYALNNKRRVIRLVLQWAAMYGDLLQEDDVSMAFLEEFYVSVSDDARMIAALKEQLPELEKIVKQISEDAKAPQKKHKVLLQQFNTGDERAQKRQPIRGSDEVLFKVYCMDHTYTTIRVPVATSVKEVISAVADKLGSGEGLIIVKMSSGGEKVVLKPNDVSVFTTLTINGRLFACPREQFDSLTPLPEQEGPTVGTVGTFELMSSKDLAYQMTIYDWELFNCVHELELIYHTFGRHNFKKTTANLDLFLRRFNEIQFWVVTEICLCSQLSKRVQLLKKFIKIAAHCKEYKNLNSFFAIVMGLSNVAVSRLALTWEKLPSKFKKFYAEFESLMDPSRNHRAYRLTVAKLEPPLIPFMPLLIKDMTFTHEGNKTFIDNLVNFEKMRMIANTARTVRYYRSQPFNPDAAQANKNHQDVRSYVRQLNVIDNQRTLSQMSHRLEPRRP
Chain of Lysosomal acid glucosylceramidase (Homo sapiens) (P04062 whole entry, looked up): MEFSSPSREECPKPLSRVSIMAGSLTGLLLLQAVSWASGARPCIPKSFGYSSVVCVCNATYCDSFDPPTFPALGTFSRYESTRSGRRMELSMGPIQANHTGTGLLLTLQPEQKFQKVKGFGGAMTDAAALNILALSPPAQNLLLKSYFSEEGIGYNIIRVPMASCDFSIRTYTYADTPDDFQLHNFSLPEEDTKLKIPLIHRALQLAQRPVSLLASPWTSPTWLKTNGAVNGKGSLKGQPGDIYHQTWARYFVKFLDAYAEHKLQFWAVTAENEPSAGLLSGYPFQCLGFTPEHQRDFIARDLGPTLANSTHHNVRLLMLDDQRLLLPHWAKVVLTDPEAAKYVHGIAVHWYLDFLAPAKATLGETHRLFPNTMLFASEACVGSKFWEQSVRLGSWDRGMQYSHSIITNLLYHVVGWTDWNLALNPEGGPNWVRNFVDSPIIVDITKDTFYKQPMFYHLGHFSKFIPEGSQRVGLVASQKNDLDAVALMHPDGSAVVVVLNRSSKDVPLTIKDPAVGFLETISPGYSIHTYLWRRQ
Chain of 3',5'-cyclic-AMP phosphodiesterase 4B (Homo sapiens) (Q07343 whole entry, looked up): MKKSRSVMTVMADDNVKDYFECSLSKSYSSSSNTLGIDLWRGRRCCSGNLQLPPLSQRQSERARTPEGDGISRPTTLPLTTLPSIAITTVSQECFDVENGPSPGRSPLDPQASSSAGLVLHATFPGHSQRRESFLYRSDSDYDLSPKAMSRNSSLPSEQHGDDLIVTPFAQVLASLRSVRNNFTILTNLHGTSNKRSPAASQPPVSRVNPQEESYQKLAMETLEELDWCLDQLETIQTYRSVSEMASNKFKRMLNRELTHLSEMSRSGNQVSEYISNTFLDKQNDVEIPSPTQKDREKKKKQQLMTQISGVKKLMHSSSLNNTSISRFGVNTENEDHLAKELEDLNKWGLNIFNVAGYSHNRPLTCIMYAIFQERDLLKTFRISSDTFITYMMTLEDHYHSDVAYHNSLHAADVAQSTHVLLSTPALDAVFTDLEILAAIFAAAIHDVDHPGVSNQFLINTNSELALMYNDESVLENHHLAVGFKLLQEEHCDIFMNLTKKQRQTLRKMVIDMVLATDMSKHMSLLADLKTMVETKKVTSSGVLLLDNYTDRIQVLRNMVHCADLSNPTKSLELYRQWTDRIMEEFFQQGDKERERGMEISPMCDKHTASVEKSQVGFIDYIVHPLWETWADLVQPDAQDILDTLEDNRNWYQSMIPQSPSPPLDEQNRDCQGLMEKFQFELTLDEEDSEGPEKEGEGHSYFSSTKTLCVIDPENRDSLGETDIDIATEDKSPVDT
Chain of Cytochrome P450 1A2 (Homo sapiens) (P05177 whole entry, looked up): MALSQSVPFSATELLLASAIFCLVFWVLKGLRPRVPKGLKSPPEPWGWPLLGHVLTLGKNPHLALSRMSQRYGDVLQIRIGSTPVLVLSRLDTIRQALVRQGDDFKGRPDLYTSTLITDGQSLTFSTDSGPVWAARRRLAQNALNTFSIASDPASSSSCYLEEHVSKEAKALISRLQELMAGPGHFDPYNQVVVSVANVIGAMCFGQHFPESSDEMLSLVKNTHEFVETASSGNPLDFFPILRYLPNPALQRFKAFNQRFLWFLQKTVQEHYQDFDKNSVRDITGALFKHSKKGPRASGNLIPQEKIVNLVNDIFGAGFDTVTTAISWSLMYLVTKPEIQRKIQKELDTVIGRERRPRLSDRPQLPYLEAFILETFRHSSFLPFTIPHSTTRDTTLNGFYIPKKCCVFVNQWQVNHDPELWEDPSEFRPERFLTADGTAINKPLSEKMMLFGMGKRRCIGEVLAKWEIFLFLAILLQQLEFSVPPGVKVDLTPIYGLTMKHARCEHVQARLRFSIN

COc1ccc(CNC(=O)C(C#N)c2nc3ccccc3nc2N2CCCC2)cc1 (stereo unspecified)
active: Potency [1] 9.19 µM
inactive: Potency [2] | Potency [3] | Potency [4] | Potency [5] | Potency [6] | Potency [7]

Cc1ccc(C)c2nc3sc(C(=O)N4CCCc5ccccc54)c(N)c3cc12
inactive: Potency [2] | Potency [3] | Potency [4] | Potency [5] | Potency [6]
active: Potency [1] 20.6 µM

COC(=O)c1ccc(COc2ccc(/C=C/C(=O)c3ccc(OC)c(CSCC(=O)O)c3)cc2OC)cc1
inactive: Potency [3] | Potency [4] | Potency [5] | Potency [6] | Potency [7]
active: Potency [8] 75.2 µM | Potency [9] 60.1 µM | Potency [2] 37.9 µM

COC(=O)c1cc(Br)c(=O)n(CCc2ccc(F)cc2)c1
inactive: activity change, negative = inhibition [10] 4.29% [at 17.2 µM] | activity change, negative = inhibition [11] -12.1% [at 17.2 µM] | outcome [12] | Potency [13] > 20.6 µM | Potency [2] | Potency [3] | Potency [4] | Potency [5] | Potency [6]

Cc1cccc(N2C(=O)c3cccc4c(N(C)CCO)ccc(c34)C2=O)c1
inactive: Potency [2] | Potency [5] | Potency [6]
active: Potency [1] 3.66 µM | Potency [3] 89.1 µM | Potency [4] 100 µM | Potency [7] 39.8 µM

CC(C)=CCC1=C(OCC(=O)O)C(=O)c2ccccc2C1=O
inactive: Potency [14] > 11.4 µM | activity change, negative = inhibition [10] 18.8% | outcome [12] | Potency [13] > 46 µM | Potency [16] > 9.22 µM | activity change, negative = inhibition [17] 15.2% [at 11.4 µM] | Potency [18] | Potency [3] | Potency [4] | Potency [5] | Potency [6]
active: Potency [15] 0.501 µM | Potency [19] 3.16 µM | Potency [20] 1.26 µM | Potency [2] 84.9 µM

Cc1ccc(-c2cn3nc(-c4ccccc4)c(-c4ccccc4)nc3n2)cc1
active: Potency [1] 25.9 µM
inactive: Potency [2] | Potency [3] | Potency [4] | Potency [5] | Potency [6] | Potency [7]

Cc1cc2nc3c(=O)n(C4CCCCC4)c(=O)[nH]c3nc2cc1N
active: Potency [1] 0.651 µM | Potency [3] 56.2 µM | Potency [4] 56.2 µM | Potency [7] 25.1 µM
inactive: Potency [2] | Potency [5] | Potency [6]

O=C1C(Cc2ccccc2)SC(=Nc2ccccc2)N1c1ccccc1 (stereo unspecified)
inactive: Potency [2] | Potency [3] | activation [4] 1.92% [at 17.1 µM, percent relative to cAMP agonist control] | Potency [5] | activation [7] 18.1% [at 30.8 µM]

COc1ccccc1CNC(=O)C1(C)CCN1Cc1ccc(OC(F)(F)F)cc1 (stereo unspecified)
active: Potency [2] 67.5 µM | Potency [5] 53.6 µM
inactive: Potency [3] | Potency [4] | Potency [7]
